AMA1-RON2 inh = disrupts binding of P. falciparum AMA1 to RON2. actives 0.2% (n = 360,000). AID 720542. Potency, µM (top dose mostly 58.2 µM), for the others: at the highest dose activity change, negative = inhibition, hits mostly inhibitors. AlphaScreen AMA1-biotinylated RON2 peptide binding;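 note: 0% = vehicle wells and -100% = peptide control; nearly all actives have a fitted effect of over 45% in size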
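AMA1 (3D7) with his tag at 25 nM final met compounds first, then biotinylated RON2 peptide at 25 nM; detection used donor plus acceptor beads, 10 µg/mL apiece, read by AlphaScreen after 30 min at room temperature.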
SARS PLP yeast = inhibitors of SARS-CoV papain-like protease in yeast | S. cerevisiae expressing SARS-CoV PLpro, growth rescue | Potency, µM (top dose mostly 32.9 µM), without a hit: at the highest dose activity, positive = growth rescue, most hits filed as activators | actives 0.19% (n = 330,000) | AID 485353; calls by dose curve; note: 0% is about no effect; nearly all actives have a fitted effect of over 55% in size
Pf growth 96h = P. falciparum growth inhibition at 96 hours. P. falciparum luciferase reporter growth, 96 h. actives 6.9% (n = 320,000). Potency, µM (highest dose often 28.7 µM), for the others: at the top dose activity change, negative = inhibition, usual class: inhibitors. AID 504834; note: % is set by controls: 0 for no effect and ±100 for the full control effect
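Parasite growth measured via integrated firefly luciferase reporter in P. falciparum. Infected erythrocytes at 2% hematocrit, 0.05% parasitemia final were treated 96 hours at 37 C under 5% CO2, and luminescence was read.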
Pf growth 48h = inhibits P. falciparum growth in the first generation, 48 h. P. falciparum luciferase growth in erythrocytes, 48 h. Potency, µM (top dose mostly 28.7 µM), for inactives: top-dose activity change, negative = inhibition, actives largely listed as inhibitors. actives 5.9% (n = 310,000); note: % is set by controls: 0 for no effect and ±100 for the full control effect
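Luminescence readout; reporter = integrated firefly luciferase in P. falciparum. RBC culture at 2% hematocrit, 0.1% parasitemia final, 37 C/5% CO2; decreased signal taken as growth inhibition.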
An asterisk follows results filed as active; u = inconclusive; x = no result given; [ ] = remark or other dose. The list is not random: actives were taken first. Their share in the collection is about 9.4%. Unless noted, calls come from the whole dose curve; as a rule, active = well fitted curve in the direction sought with a large enough effect; inconclusive = small, poorly fitted or top-dose-only effect, or another doubt; inactive = no such curve, though single readings can be large; an effect the other way counts as inactive or inconclusive. Potency is the fitted concentration of half-maximal effect.

SMILES	AMA1-RON2 inh	SARS PLP yeast	Pf growth 96h	Pf growth 48h
CCC(CC)COC(=O)C(C#N)c1nc2ccccc2nc1N1CCN(CC)CC1 (configuration not stated)	-4%	1%	46%	10µM*
C/C(CC(=O)Nc1ccc(C)c(Cl)c1)=N\NC(=O)Cc1cccs1	92%	1%	7%	4%
CCCc1cc(C(=O)NC2CCCN(Cc3ccccc3F)C2)no1 (configuration not stated)	-8%	-1%	10µM*	-15%
CN(Cc1ccccc1)C(=O)CCSc1nc(-c2ccc3c(c2)OCO3)cc(C(F)(F)F)n1	0%	-13%	-2%	9.3µM*
COc1ccc(OC)c(-n2c(=S)[nH]c3cc(C(=O)N4CCN(c5ccccc5)CC4)ccc3c2=O)c1	32%	2%	u	u
CCc1cc(CNC(=O)C2CCC(=O)N(CCc3cccc(F)c3)C2)on1 (configuration not stated)	-1%	-4%	13µM*	3%
CC[C@@]12C(=O)N(c3cccc(Br)c3)C(=O)N1[C@H](c1cccc(C)c1)[C@@H]1C(=O)N(Cc3ccccc3)C(=O)[C@@H]12	-5%	2%	5.2µM*	4.1µM*
Brc1ccc(COc2cccc3cccnc23)cc1	20%	x	x	x
COC(=O)c1cc(S(=O)(=O)N2CCN(c3ccc(F)cc3)CC2)cn1C	5%	-1%	9.3µM*	29%
O=C(NCC1OCCc2ccccc21)c1cc(COc2c(F)cccc2F)on1 (configuration not stated)	-16%	0%	13µM*	34%
CC(=O)Nc1cccc(C(=O)OCC(=O)c2ccc(S(=O)(=O)N3CCCCC3)cc2)c1	16%	-6%	-2%	-2%
COc1ccc(CNC(=O)/C=C/c2cc([N+](=O)[O-])ccc2OC(F)F)cc1OC	-7%	-1%	u	x
CSc1ccc(Cn2c(C)c(C(=O)NCCC#N)sc2=O)cc1	0%	x	x	x
CCCN(Cc1ccc(N(CC)CC)cc1)CC1CC1	-12%	-1%	1.5µM*	12µM*
COc1ccc(CN2CCN(C(=O)c3ccco3)CC2)cc1OC	-8%	-3%	u	u
CC(=O)n1cc(N(C(=O)CCl)c2ccc(Cl)cc2)c2ccccc21	-2%	-4%	u	2.3µM*
Cc1cc(C)c(C)c(S(=O)(=O)NCC(=O)NCc2ccco2)c1C	26%	2%	u	-12%
CSc1c(CC(=O)Nc2ccccc2C(F)(F)F)n(Cc2ccccc2)c2ccccc12	7%[2.32 µM]	7%	9.3µM*	u
CC(OC(=O)c1oc2ccccc2c1COc1ccccc1)C(=O)NC(N)=O (configuration not stated)	47%	4%	15%	-13%
CCCCNC(=O)COn1nnc2ccc(S(=O)(=O)N3CCOCC3)cc21	-1%	-3%	4%	4%
NC(N)=Nc1ccc(N=C(N)N)cc1	-1%	2%	8.3µM*	u
Cc1ccc(C)c(NC(=S)N/N=C2\CCc3ccccc32)c1	29%	8%	5.2µM*	51%
CCCn1nnnc1SCC(=O)NCc1ccccc1	-16%	-4%	-14%	18%
CCOC(=O)C1CCCN(Cc2c(C(=O)N3CCOCC3)nc3ccccn23)C1 (configuration not stated)	4%	-1%	9.3µM*	61%
COc1ccc(Cl)cc1Nc1cc(C)nc2ncnn12	8%	x	x	x
SMILES	AMA1-RON2 inh	SARS PLP yeast	Pf growth 96h	Pf growth 48h
CCCCc1ccc(Nc2ncccc2C#N)cc1	27%	-35%	164%	52%
Cc1ccc(C(=O)Nc2ccccc2C(=O)N2CCCCC2C)cc1 (configuration not stated)	-12%	1%	12µM*	-16%
CCOC(=O)Nc1sc2c(c1C#N)CCC(C)C2 (configuration not stated)	-1%	-2%	u	114%
CCOC(=O)Nc1ccc2c(CN3C(=O)NC4(CCCC4)C3=O)cc(=O)oc2c1	-2%	3%	u	u
CSc1ccc(C(=S)N2CCCC2)cc1	0%	9%	u	5%
CC(C)CC(NC(=O)C1CCC(=O)N1C(=O)OCc1ccccc1)C(=O)NC(Cc1ccccc1)C(N)=O (configuration not stated)	-13%	4%	7%	10µM*
Cc1cc(C)n(-c2ccc(C(=O)Nc3cccc(S(=O)(=O)N4CCCC4)c3)cc2)n1	-8%	-4%	10µM*	-32%
Cn1c(SCC(=O)N/N=C/c2ccc([N+](=O)[O-])s2)nnc1-c1ccc(Cl)cc1	23%	-61%	5.2µM*	10µM*
Cn1c(C(=O)NCCC2=CCCCC2)cc2c(=O)n3ccccc3nc21	-9%	-5%	6.6µM*	73%
COc1ccc(-c2[nH]ncc2CN(C)Cc2ccccn2)c(OC)c1	104%	-1%	13µM*	0%
COC(=O)C1=C(C)N(Cc2ccccc2)C(=NCCc2c[nH]c3ccccc23)N[C@H]1c1ccccc1	-19%	3%	8.3µM*	u
CCC(=O)c1ccc(OCC(=O)OC(C)C(=O)NCc2ccc3c(c2)OCO3)cc1 (configuration not stated)	-4%	-1%	21%	u
O=C(CN1CCC(NC(=O)c2ccccc2)CC1)NCc1ccccc1F	2%	11%	5.9µM*	u
COc1ccc(N2CCN(Cc3cc(=O)oc4cc(-c5ccccc5)c(O)cc34)CC2)cc1	-10%	0%	2.9µM*	1.9µM*
Cc1cc(C)nc(N(C#N)Cc2ccc(Cl)cc2)n1	9%	0%	13µM*	14%
Cc1ccccc1NC(=O)CCC(=O)OCC(=O)c1cccc([N+](=O)[O-])c1	1%	-1%	12%	-5%
COc1ccc(Nc2nc(-c3ccccc3)nc3ccccc23)cc1S(=O)(=O)N1CCOCC1	5%	-4%	13µM*	u

Source: PubChem (National Center for Advancing Translational Sciences (NCATS))
